Compound activity from PubChem.
BAZ2B block = inhibitors of human BAZ2B bromodomain; AID 504333; 360,000 tested, 4.4% active; AlphaScreen BAZ2B-H3K14Ac peptide displacement; Potency, µM (titrated, usually from 114 µM), without a hit: at the top dose activity change, negative = inhibition, hits mostly inhibitors; further: on the % scale 0 is the no-effect control and ±100 the full control effect; nearly all actives have a fitted effect of over 60% in size
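Compounds, titrated to a top concentration of 110 uM, were incubated 30 min at room temperature with preformed BAZ2B/acetyl-K14 H3 peptide complex (50 nM each). Proximity signal was measured by AlphaScreen after 20 min with beads.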
G9a block = G9a (human) methyltransferase inhibition. Q96KQ7. G9a H3K9 monomethylation, AlphaScreen, 2 h. 350,000 tested, 8.8% active. Potency, µM (highest dose often 102 µM), for the others: top-dose activity, negative = inhibition, hits mostly inhibitors; further: on the % scale 0 is the no-effect control and ±100 the full control effect; nearly all actives have a fitted effect of over 75% in size
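Step 1: enzyme (final 20 nM) with compound, 15 min RT. Step 2: substrate peptide 500 nM and SAM 20 uM, 2 h RT. Step 3: anti-H3K9me1 antibody and AlphaScreen beads, 10 min, then plate read.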
PLK1 PBD inh = inhibitors of human PLK1 polo-box domain binding. Plk1 PBD binding of FITC phosphopeptide, fluorescence polarization. P53350. 360,000 tested, 2.8% active. AID 720504. Potency, µM, for the others: max response, negative = inhibition, hits mostly inhibitors; further: series mostly up to about 57 µM; on the % scale 0 is the no-effect control and ±100 the full control effect; nearly all actives have a fitted effect of over 65% in size
Target sequence (P53350 whole entry, looked up, the tested form may be a part): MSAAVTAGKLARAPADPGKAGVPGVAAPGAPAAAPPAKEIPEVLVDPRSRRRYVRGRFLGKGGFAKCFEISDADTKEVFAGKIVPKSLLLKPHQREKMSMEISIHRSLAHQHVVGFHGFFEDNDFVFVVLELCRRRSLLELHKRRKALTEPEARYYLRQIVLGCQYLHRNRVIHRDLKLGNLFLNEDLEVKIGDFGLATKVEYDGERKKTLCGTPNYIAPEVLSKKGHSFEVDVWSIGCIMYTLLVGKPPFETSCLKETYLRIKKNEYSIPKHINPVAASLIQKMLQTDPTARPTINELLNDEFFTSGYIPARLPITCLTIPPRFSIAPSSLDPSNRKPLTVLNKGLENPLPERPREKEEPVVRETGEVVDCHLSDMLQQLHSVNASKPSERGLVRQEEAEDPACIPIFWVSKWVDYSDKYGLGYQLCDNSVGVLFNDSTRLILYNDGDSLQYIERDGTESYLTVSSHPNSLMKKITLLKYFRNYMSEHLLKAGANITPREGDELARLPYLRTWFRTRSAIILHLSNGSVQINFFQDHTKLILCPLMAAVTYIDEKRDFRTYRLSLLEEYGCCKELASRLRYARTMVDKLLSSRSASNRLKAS
HP1b binding inh = inhibitors of HP1-beta chromodomain binding to methylated histone tails. P83916. AlphaScreen HP1-beta / biotin-H3K9me3 peptide binding. Potency, µM (titrated, usually from 114 µM), for inactives: at the highest dose activity change, negative = inhibition, hits mostly inhibitors. 390,000 tested, 0.56% active. AID 540317; further: nearly all actives have a fitted effect of over 70% in size
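AlphaScreen: HP1-beta (50 nM) preformed 30 min with biotin-H3(1-18)K9me3 peptide (50 nM) in PBS pH 7.4, 0.01% Tween-20. Compound added for 30 min at RT, then streptavidin donor/nickel chelate acceptor beads (10 ug/mL) for 30 min.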
Sfp inh = blocks B. subtilis Sfp PPTase activity; 310,000 tested, 3.5% active; Biochemical Sfp PPTase activity, qHTS; Potency, µM, for inactives: largest response in the series, negative = inhibition, usual class: inhibitors; Q9F4F7;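 further: the enzyme is Sfp with the accession as filed and its product quenches rhodamine fluorescence; 0% = enzyme reaction without inhibitor and -100% = no enzyme wells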
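Buffer: 50 mM Hepes-Na pH 7.6, 10 mM MgCl2, 0.01% Nonidet P-40, 0.01% BSA. Enzyme 15 nM, pre-exposed to compound 15 min; substrates then added and fluorescence change tracked over 30 min.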
JMJD2A Tudor inh = inhibitors of human JMJD2A Tudor domain | AID 504339 | Potency, µM (doses to about 114 µM), without a hit: top-dose activity change, negative = inhibition, most hits filed as inhibitors | AlphaScreen JMJD2A-Tudor / H3K4me3 peptide binding | O75164 | 390,000 tested, 4.4% active; further: on the % scale 0 is the no-effect control and ±100 the full control effect; nearly all actives have a fitted effect of over 50% in size
* hit, by the source's call; [ ] = dose if it differs, or a comment. A selection: hits, their analogues and other compounds. The true share with any hit is near 12%. The call rests on the fitted dose curve; in most records, active means well fitted curve in the direction sought with a large enough effect; inconclusive means small, poorly fitted or top-dose-only effect, or another doubt; inactive means no such curve, though single readings can be large; an effect the other way counts as inactive or inconclusive. Potency means the concentration at half of the fitted maximal effect.

What do the screens show for `COc1ccc(-n2ncc3c2ncn2nc(-c4ccc(OC)c(OC)c4)nc32)cc1`?
BAZ2B block: 5%; G9a block: 10%[59 µM]; HP1b binding inh: 27%; JMJD2A Tudor inh: 4%

What do the screens show for `CCN(CC)c1cc(C)c2cc(NC(=O)c3ccc(Br)o3)ccc2n1`?
BAZ2B block: inconclusive; G9a block: 56µM*; PLK1 PBD inh: -2%; HP1b binding inh: -26%; Sfp inh: inconclusive; JMJD2A Tudor inh: inconclusive

What do the screens show for `CSc1nsc(SCC(=O)Nc2ccccc2F)n1`?
BAZ2B block: -2%; G9a block: 12%; PLK1 PBD inh: -16%; HP1b binding inh: 21%; Sfp inh: 5%; JMJD2A Tudor inh: 9%

Results for O=C(Nc1cc(Cl)ccc1Cl)c1cc([N+](=O)[O-])cc(Br)c1O ?
HP1b binding inh: -23%; JMJD2A Tudor inh: 56µM*

Results for Cc1ccccc1/C=C/C(=O)c1ccc([N+](=O)[O-])o1 ?
BAZ2B block: 35µM*; G9a block: -8%[2.33 µM]; PLK1 PBD inh: inconclusive; HP1b binding inh: inconclusive; JMJD2A Tudor inh: inconclusive

What do the screens show for `COc1nc(Nc2cccc(C(F)(F)F)c2)nc(OC)n1`?
BAZ2B block: 8%; G9a block: 6%[59 µM]; PLK1 PBD inh: -7%; HP1b binding inh: 29%; Sfp inh: 14%; JMJD2A Tudor inh: -8%

What do the screens show for `Cc1cc(CN2CCCC(C(=O)Nc3cccc(-n4cccn4)c3)C2)cc(C)c1O` (centres undefined)?
BAZ2B block: -10%; G9a block: inconclusive; PLK1 PBD inh: inconclusive; HP1b binding inh: 14%; Sfp inh: 11%; JMJD2A Tudor inh: -24%

What do the screens show for `CCN(Cc1nc(-c2ccc(C)cc2)no1)C(=O)c1ccco1`?
BAZ2B block: 3%; G9a block: inconclusive; PLK1 PBD inh: -20%; HP1b binding inh: 37%; Sfp inh: 1%; JMJD2A Tudor inh: 3%

How did COc1cccc(C(=O)NCc2n[nH]c(=S)n2-c2cccc(C)c2)c1 do in these assays?
BAZ2B block: -21%; G9a block: inconclusive; PLK1 PBD inh: -2%; HP1b binding inh: 29%; Sfp inh: 0%; JMJD2A Tudor inh: 18µM*

Results for COc1cccc(CNC(=O)CCCCCn2c(=O)[nH]c3cc(OC)c(OC)cc3c2=O)c1 ?
BAZ2B block: 4%; G9a block: -1%[59 µM]; HP1b binding inh: 29%; JMJD2A Tudor inh: -20%

What do the screens show for `Cc1ccc(OCC(=O)Nc2ccc(S(=O)(=O)N3CCCC3)cc2)cc1`?
BAZ2B block: 0%; G9a block: 79µM*; PLK1 PBD inh: -8%; HP1b binding inh: 24%; Sfp inh: -4%; JMJD2A Tudor inh: -4%

What do the screens show for `O=C(Nc1ccc(F)cc1)c1oc2ccccc2c1NC(=O)C1CCCCC1`?
BAZ2B block: -11%; G9a block: -33%[59 µM]; HP1b binding inh: 47%; JMJD2A Tudor inh: -8%

How did CCOC(=O)C1=C(C)NC(=NC)SC1c1ccccc1 (centres undefined) do in these assays?
BAZ2B block: -25%; G9a block: 2%; PLK1 PBD inh: 21µM*; HP1b binding inh: -18%; Sfp inh: 15%; JMJD2A Tudor inh: inconclusive

How did COCCCN1C(=O)C(CC(=O)NCCc2ccccn2)CC(C(=O)N2CCCCCC2)=C1C (centres undefined) do in these assays?
PLK1 PBD inh: -8%

What do the screens show for `COc1ccc(-n2c(-c3ccc(Cl)cc3)c[nH]c2=S)cc1`?
BAZ2B block: inconclusive; G9a block: inconclusive; PLK1 PBD inh: -4%; HP1b binding inh: 20%; Sfp inh: 56µM*; JMJD2A Tudor inh: -22%

What do the screens show for `O=C(CSc1nc2c(c(=O)[nH]1)CCCC2)Nc1cccc(O)c1`?
BAZ2B block: -35%; G9a block: inconclusive; HP1b binding inh: 0%; JMJD2A Tudor inh: -31%

How did CCc1ccc(OCC(O)CN2CCN(c3ccccn3)CC2)cc1 (centres undefined) do in these assays?
BAZ2B block: -8%; PLK1 PBD inh: -3%; HP1b binding inh: 6%; Sfp inh: -3%; JMJD2A Tudor inh: -28%

Results for COc1ccc(/C=C/C(=O)O)cc1S(=O)(=O)NCc1ccco1 ?
BAZ2B block: -13%; G9a block: inconclusive; PLK1 PBD inh: 0%; HP1b binding inh: 34%; Sfp inh: -25%; JMJD2A Tudor inh: -4%

What do the screens show for `CC(=NNC(=S)Nc1ccccc1Cl)c1ccccn1`?
PLK1 PBD inh: -5%; HP1b binding inh: -32%; JMJD2A Tudor inh: 56µM*

How did Clc1cccc(-n2cc(-c3ccccc3)c3c(NC4CCCC4)ncnc32)c1 do in these assays?
BAZ2B block: -3%; G9a block: 4%[59 µM]; HP1b binding inh: 52%; JMJD2A Tudor inh: 5%

What do the screens show for `CC(C)COc1ccc(C(=O)OCC(=O)N(C)CC(=O)Nc2ccc(F)cc2)cc1`?
BAZ2B block: 5%; G9a block: -19%; PLK1 PBD inh: -9%; HP1b binding inh: 26%; JMJD2A Tudor inh: -4%

How did COc1ccc(Nc2ccc(C(=O)O)cc2[N+](=O)[O-])cc1 do in these assays?
BAZ2B block: -30%; G9a block: 2%[59 µM]; PLK1 PBD inh: 5%; HP1b binding inh: 16%; Sfp inh: 21%; JMJD2A Tudor inh: -4%

How did Cc1ccc(C)c(OCCC(=O)OCC(=O)NCCc2ccc(S(N)(=O)=O)cc2)c1 do in these assays?
BAZ2B block: 1%; G9a block: -12%; PLK1 PBD inh: -1%; HP1b binding inh: 29%; JMJD2A Tudor inh: -10%

What do the screens show for `CC(C)(C)OC(=O)N1CCC(NC(=O)c2nc[nH]c2C(=O)N2CCc3ccccc3C2)CC1`?
BAZ2B block: 56µM*; G9a block: -2%[0.501 µM]; PLK1 PBD inh: -1%; HP1b binding inh: 28%; JMJD2A Tudor inh: -27%

What do the screens show for `O=C(CSc1cccc(C(F)(F)F)c1)NC(=O)NCc1ccco1`?
BAZ2B block: 50µM*; G9a block: 11%[59 µM]; PLK1 PBD inh: -27%; HP1b binding inh: -1%; Sfp inh: -21%; JMJD2A Tudor inh: 79µM*

How did COc1cccc(Cn2c(=O)c(-c3cccs3)nc3cnc(N4CCNCC4)nc32)c1 do in these assays?
G9a block: 12%[0.501 µM]; Sfp inh: 18µM*
